From the supplement of paper PMC12808144 come the findings set out here.

Structures are written as SMILES.

The test system of one assay is Mel-DCC-11-R. Nature of the assay: cell viability relative to DMSO control (fraction of DMSO control); higher = less cytotoxic, active = 0.8 or less. The following applies: 1 µM; 120 h; vemurafenib co-treatment 0 µM. The procedure: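 Same 315-drug TargetMol library at 1 µM in duplicate, 120 h, ATPlite luminescence normalised to DMSO controls, on the vemurafenib-resistant subline Mel-DCC-11-R cultured alone or with 8 µM vemurafenib co-treatment (Mel-DCC-11-R + V).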
On to `CS(=O)(=O)c1ccc(C(=O)Nc2ccc(Cl)c(-c3ccccn3)c2)c(Cl)c1` [Vismodegib], for which the cell viability is 0.807 (inactive).

Regarding `Nc1nc(=O)c2c(CCc3ccc(C(=O)N[C@@H](CCC(=O)O)C(=O)O)cc3)c[nH]c2[nH]1` [Pemetrexed acid], the cell viability is 1.22 (inactive).

As for `COc1cc(C[C@H]2C(=O)OC[C@@H]2Cc2ccc(OC)c(OC)c2)ccc1O` [Arctigenin], the cell viability was 1.01 (inactive).

For `N#CC[C@H](C1CCCC1)n1cc(-c2ncnc3[nH]ccc23)cn1` [(R)-Ruxolitinib], the cell viability was 0.967 (inactive).

Take `N.N.O=C([O-])C1(C(=O)[O-])CCC1.[Pt+2]` [Carboplatin]: the cell viability was 0.973 (inactive).

Turning to `CC(=O)c1c(C)c2cnc(Nc3ccc(N4CCNCC4)cn3)nc2n(C2CCCC2)c1=O.Cl` [Palbociclib hydrochloride], the cell viability is 1.46 (inactive).

Consider `CCN(CC)C(=S)SSC(=S)N(CC)CC` [Disulfiram], for which the cell viability is 0.442 (active).

As for `C=CC(=O)Nc1cc(Nc2nccc(-c3cn(C)c4ccccc34)n2)c(OC)cc1N(C)CCN(C)C.CS(=O)(=O)O` [Osimertinib mesylate], the cell viability is 1.21 (inactive).

For the compound `CCCCCCCCCCCCCCCCOP(=O)([O-])OCC[N+](C)(C)C` [Miltefosine], the cell viability was 0.843 (inactive).

For `COc1cc2nccc(Oc3ccc(NC(=O)C4(C(=O)Nc5ccc(F)cc5)CC4)cc3)c2cc1OC` [Cabozantinib], the cell viability was 1.1 (inactive).

Consider `CC1=C(/C=C/C(C)=C/C=C/C(C)=C/C=C/C=C(C)/C=C/C=C(C)/C=C/C2=C(C)CCCC2(C)C)C(C)(C)CCC1` [Beta-Carotene], for which the cell viability was 0.829 (inactive).

With `COc1cc2c(N3CCN(C(=O)Nc4ccc(OC(C)C)cc4)CC3)ncnc2cc1OCCCN1CCCCC1` [Tandutinib], the cell viability is 0.907 (inactive).

With `CO[C@H]1C=CO[C@@]2(C)Oc3c(C)c(O)c4c(O)c(c(/C=N/N5CCN(C)CC5)c(O)c4c3C2=O)NC(=O)/C(C)=C\C=C/[C@H](C)[C@H](O)[C@@H](C)[C@@H](O)[C@@H](C)[C@H](OC(C)=O)[C@@H]1C` [Rifampicin], the cell viability is 0.882 (inactive).

`CC[C@]1(O)C[C@H]2CN(CCc3c([nH]c4ccccc34)[C@@](C(=O)OC)(c3cc4c(cc3OC)N(C=O)[C@H]3[C@@](O)(C(=O)OC)[C@H](OC(C)=O)[C@]5(CC)C=CCN6CC[C@]43[C@@H]65)C2)C1.O=S(=O)(O)O` [Vincristine sulfate]: the cell viability is 0.455 (active).

Take `CCCCCCCCCCCC1=C(O)C(=O)C=C(O)C1=O` [Embelin]: the cell viability is 1.07 (inactive).

Consider `OC[C@H]1O[C@@H](n2cnc3c2NC=NC[C@H]3O)C[C@@H]1O` [Pentostatin], for which the cell viability was 0.905 (inactive).

As for `C[C@@H](CN1CC(=O)NC(=O)C1)N1CC(=O)NC(=O)C1.Cl` [Dexrazoxane HCl], the cell viability is 1.09 (inactive).

Take `COc1cccc2c1C(=O)c1c(O)c3c(c(O)c1C2=O)C[C@@](O)(C(=O)CO)C[C@@H]3O[C@H]1C[C@H](N)[C@@H](O)[C@H](C)O1.Cl` [Epirubicin hydrochloride]: the cell viability is 0.426 (active).

For `CCc1cn([C@H]2C[C@H](O)[C@@H](CO)O2)c(=O)[nH]c1=O` [Edoxudine], the cell viability was 0.776 (active).

As for `CC(=O)OCC(=O)[C@@]1(O)CC[C@H]2[C@@H]3CCC4=CC(=O)C=C[C@]4(C)[C@H]3[C@@H](O)C[C@@]21C` [Prednisolone-21-acetate], the cell viability is 1.14 (inactive).

The same assay, now with this note: 1 µM; 120 h; vemurafenib co-treatment 8 µM.
With `CS(=O)(=O)c1ccc(C(=O)Nc2ccc(Cl)c(-c3ccccn3)c2)c(Cl)c1` [Vismodegib], the cell viability is 0.892 (inactive).

As for `Nc1nc(=O)c2c(CCc3ccc(C(=O)N[C@@H](CCC(=O)O)C(=O)O)cc3)c[nH]c2[nH]1` [Pemetrexed acid], the cell viability is 0.964 (inactive).

Take `COc1cc(C[C@H]2C(=O)OC[C@@H]2Cc2ccc(OC)c(OC)c2)ccc1O` [Arctigenin]: the cell viability was 0.855 (inactive).

Take `N#CC[C@H](C1CCCC1)n1cc(-c2ncnc3[nH]ccc23)cn1` [(R)-Ruxolitinib]: the cell viability was 1.03 (inactive).

Turning to `N.N.O=C([O-])C1(C(=O)[O-])CCC1.[Pt+2]` [Carboplatin], the cell viability is 1.23 (inactive).

Regarding `CC(=O)c1c(C)c2cnc(Nc3ccc(N4CCNCC4)cn3)nc2n(C2CCCC2)c1=O.Cl` [Palbociclib hydrochloride], the cell viability is 1.08 (inactive).

Regarding `CCN(CC)C(=S)SSC(=S)N(CC)CC` [Disulfiram], the cell viability was 0.108 (active).

As for `C=CC(=O)Nc1cc(Nc2nccc(-c3cn(C)c4ccccc34)n2)c(OC)cc1N(C)CCN(C)C.CS(=O)(=O)O` [Osimertinib mesylate], the cell viability is 0.744 (active).

Consider `CCCCCCCCCCCCCCCCOP(=O)([O-])OCC[N+](C)(C)C` [Miltefosine], for which the cell viability is 0.936 (inactive).

Turning to `COc1cc2nccc(Oc3ccc(NC(=O)C4(C(=O)Nc5ccc(F)cc5)CC4)cc3)c2cc1OC` [Cabozantinib], the cell viability is 0.427 (active).

`CC1=C(/C=C/C(C)=C/C=C/C(C)=C/C=C/C=C(C)/C=C/C=C(C)/C=C/C2=C(C)CCCC2(C)C)C(C)(C)CCC1` [Beta-Carotene]: the cell viability was 0.851 (inactive).

As for `COc1cc2c(N3CCN(C(=O)Nc4ccc(OC(C)C)cc4)CC3)ncnc2cc1OCCCN1CCCCC1` [Tandutinib], the cell viability was 1.04 (inactive).

As for `CO[C@H]1C=CO[C@@]2(C)Oc3c(C)c(O)c4c(O)c(c(/C=N/N5CCN(C)CC5)c(O)c4c3C2=O)NC(=O)/C(C)=C\C=C/[C@H](C)[C@H](O)[C@@H](C)[C@@H](O)[C@@H](C)[C@H](OC(C)=O)[C@@H]1C` [Rifampicin], the cell viability is 0.848 (inactive).

On to `CC[C@]1(O)C[C@H]2CN(CCc3c([nH]c4ccccc34)[C@@](C(=O)OC)(c3cc4c(cc3OC)N(C=O)[C@H]3[C@@](O)(C(=O)OC)[C@H](OC(C)=O)[C@]5(CC)C=CCN6CC[C@]43[C@@H]65)C2)C1.O=S(=O)(O)O` [Vincristine sulfate], for which the cell viability is 0.242 (active).

As for `CCCCCCCCCCCC1=C(O)C(=O)C=C(O)C1=O` [Embelin], the cell viability is 1.15 (inactive).

Take `OC[C@H]1O[C@@H](n2cnc3c2NC=NC[C@H]3O)C[C@@H]1O` [Pentostatin]: the cell viability is 1.2 (inactive).

On to `C[C@@H](CN1CC(=O)NC(=O)C1)N1CC(=O)NC(=O)C1.Cl` [Dexrazoxane HCl], for which the cell viability is 1.13 (inactive).

As for `COc1cccc2c1C(=O)c1c(O)c3c(c(O)c1C2=O)C[C@@](O)(C(=O)CO)C[C@@H]3O[C@H]1C[C@H](N)[C@@H](O)[C@H](C)O1.Cl` [Epirubicin hydrochloride], the cell viability is 0.183 (active).

Turning to `CCc1cn([C@H]2C[C@H](O)[C@@H](CO)O2)c(=O)[nH]c1=O` [Edoxudine], the cell viability was 0.802 (inactive).

`CC(=O)OCC(=O)[C@@]1(O)CC[C@H]2[C@@H]3CCC4=CC(=O)C=C[C@]4(C)[C@H]3[C@@H](O)C[C@@]21C` [Prednisolone-21-acetate]: the cell viability is 1.04 (inactive).
